Measurements: PubChem BioAssay AID1117319 (Southern Research Institute, 2015)
“And” between values parts separate entries of the source, which are not always exact repeats. Equal values may be shown once. Among all 260,000 compounds or so, about 1,500 (0.58%) were called active. About 5% were inconclusive and are not listed.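 The calls were made as follows: active = inhibition above a set limit at one or more doses, reproduced on every date tested; inconclusive = results disagree between test dates, or hit never tested in dose response; inactive = the rest.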 A selection follows. Entries with a potency or affinity are not part of this list.

Molecular target: Virion infectivity factor (Human immunodeficiency virus type 1 group M subtype B (isolate BH10)) + Virion infectivity factor (Human immunodeficiency virus type 1 group M subtype B (isolate BRU/LAI)) + Virion infectivity factor (Human immunodeficiency virus type 1 group M subtype B (isolate PCV12)) + Virion infectivity factor (Human immunodeficiency virus type 1 group M subtype B (isolate HXB2)) + DNA dC->dU-editing enzyme APOBEC-3G (Homo sapiens) (UniProt P69720+P69721+P69722+P69723+Q9HC16)
Assay: inhibitors of Vif binding to APOBEC3G peptide, primary screen, biochemical, TR-FRET, GST-Vif 1-94, biotin-A3G peptide, dose response retest (AID 1117319);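 also: Vif residues 1-94 fused to GST binding biotinylated APOBEC3G peptide 110-148; 0% = full assay without inhibitor and 100% = GST in place of GST-Vif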
Settings: stronger effect = higher value

inhibition, inactive:
Cc1ccc(-c2cc(C(=O)Nc3c(C)n(C)n(-c4ccccc4)c3=O)[nH]n2)c(O)c1 23.2%, CC(=O)N1CCN(c2ccc(NCc3cccc4ccccc34)cc2)CC1 28.3%, CC(=O)N1CCN(c2ccc(NC(=O)c3ccc4c(c3)OCO4)cc2)CC1 18.3%, CC(=O)Nc1ccc(N2CCN(C(C)=O)CC2)cc1 24.9%, O=C(c1ccccc1)N1CCN(c2ccc(NCc3ccc4c(c3)OCO4)cc2)CC1 21.7%, Nc1c(C(=O)CSc2nccn2-c2ccc(Cl)cc2)c(=O)[nH]c(=O)n1C1CC1 -3.47%, CC1CCN(CCCCOc2cccc(Br)c2)CC1 -0.02%, COc1cccc(NC(=O)N(C)C[C@H]2OCc3cnnn3CCCC(=O)N([C@H](C)CO)C[C@@H]2C)c1 -12.7%, COc1ccc(Oc2cccc(Cl)c2CNC(=O)CSCC(=O)O)cc1 7.24%, COc1ccc(NC(=O)Cc2c[nH]c3ccccc23)cc1S(=O)(=O)N1CCOCC1 -3.49%, Cc1c(NC(=O)C(C)N2C(=O)C3C4C=CC(C4)C3C2=O)c(=O)n(-c2ccccc2)n1C (stereo unspecified) -0.22%, COc1ccc(C(=O)Cn2nnc(-c3ccccc3NC(=O)C3CCCCC3)n2)cc1 -3.13%, Cc1ccc(OCCCN2C(=O)C(=O)c3cc(C)ccc32)cc1 -4.93%, Cn1nnnc1SCCNS(=O)(=O)c1ccccc1 2.62%, Cc1ccc(Nc2cnn(C34CC5CC(CC(CC(=O)O)(C5)C3)C4)c(=O)c2Cl)cc1 -0.2%, Cc1cccc(Nc2cnn(C34CC5CC(CC(CC(=O)O)(C5)C3)C4)c(=O)c2Cl)c1 5.69%, O=c1[nH]nc(Cc2ccc3ccccc3n2)c2ccccc12 -4.55%, COC(=O)N1CCN(c2ccc(C(C)=O)cc2)CC1 5.12%, Cc1ccc(NC(=O)C2CCCN(S(=O)(=O)c3cnc[nH]3)C2)c(Br)c1 (stereo unspecified) 1.69%, COc1ccc(C(=O)Nc2nc(CC(=O)NCCc3cccc(OC)c3)cs2)cc1 0.4%, COc1cc(O)cc(/C=C/c2ccccc2)c1 6.25%, COc1cc(/C=C/c2ccc(O)cc2)cc(OC)c1 0.21%, CNS(=O)(=O)c1cccc(C(=O)OCC(=O)NC(C)CCc2ccccc2)c1 (stereo unspecified) 1.38%, COC(=O)c1ccc(-n2nnnc2SC)cc1 6.93%, CCOc1ccc(NC(=O)N[C@@H](Cc2ccccc2)C(=O)O)cc1 3.58%, O=C(CC1Nc2cccc3cccc(c23)NC1=O)Nc1ccc(F)cc1 (stereo unspecified) 19.5%, CC(=O)Nc1ccc(NC(=O)CC2Nc3cccc4cccc(c34)NC2=O)cc1 (stereo unspecified) 18%, Cc1ccc(C)c(CSc2nnc(C)c(=O)[nH]2)c1 -5.37%, Cc1nn(CC#N)c(=O)n1-c1ccc(F)cc1 0.42%, O=C(CCS(=O)(=O)c1ccc(Cl)cc1)N1CCN(c2ccc(F)cc2)CC1 -4.61%, O=C(CCS(=O)(=O)c1ccc(Br)cc1)N1CCN(c2ccc(Cl)cc2)CC1 5.94%, COc1ccc(CCN2CCCn3c2nc2c3c(=O)n(CC(N)=O)c(=O)n2C)cc1OC -0.32%, NS(=O)(=O)c1ccc(Cl)cc1[N+](=O)[O-] -11.6%, O=C1CCC(=O)N1CN(C(=O)c1ccco1)c1ccc(Cl)c(Cl)c1 3.26% and 3.71%, COc1ccc(N(CN2C(=O)C3CC=CCC3C2=O)C(=O)c2ccco2)cc1 (stereo unspecified) 18.2%, CCc1nn2c(=O)cc(COc3ccc(/C=C4\C(=N)N5N=C(C)SC5=NC4=O)cc3)nc2s1 -5.78%, Oc1c(CN2CCOCC2)cc(CN2CCOCC2)c(O)c1CN1CCOCC1 4.15%, Oc1c(CN2CCOCC2)ccc(CN2CCOCC2)c1O 30.9%, CC1(C)Cc2ccccc2C2CC(O)C(=O)N21 (stereo unspecified) 4.18%, CC(=O)N1Cc2ccccc2C(C)CC12CCCC2 (stereo unspecified) -6.77%, NC(=O)c1ccc[n+](Cc2ccc(-c3ccccc3)cc2)c1 8.95%, Cc1ccc(CN2C(=O)c3ccccc3NC2c2cc(Br)ccc2O)cc1 (stereo unspecified) -3.39%, CCOC(=O)C(C)(C)Sc1ncnc2nc[nH]c12 -1.07%, CCCCCCCCOC(=O)c1cc([N+](=O)[O-])c(Sc2ncnc3nc[nH]c23)c([N+](=O)[O-])c1 29.5%, CCn1c(SCC(=O)NCCc2ccccc2)nc2sc3c(c2c1=O)CCN(C)C3 14.3%, COc1ccccc1CCc1nnc(CCC(=O)NCC[C@@H]2C[C@@H]3C=C[C@H]2C3)o1 2.31%, O=C(c1ccco1)N1CCN(Cc2cc(=O)c(OCc3ccccc3Cl)co2)CC1 -9.22%, N#CC1=C(N)C2=CCCC[C@H]2[C@H](c2ccc(Br)cc2)C1(C#N)C#N 4.38%, N#CC(C#N)=C1C=C2C=C(N3CCCCCC3)CCC2CC1 (stereo unspecified) 8.28%, Cc1nc(C(=O)O)nn1-c1cc(Cl)ccc1Cl 2.06%, Cc1cccc(N(C(=O)CNC(=O)c2ccco2)C(C(=O)NC2CCCC2)c2cccnc2)c1 (stereo unspecified) -6.56%, CN(C)S(=O)(=O)c1cccc(NC(=O)CSc2nncn2-c2ccccc2)c1 1.63%, COc1cc([C@H]2[C@@H]3CCCC[C@]3(O)CCN2Cc2ccccc2F)ccc1O 4.71%, O=C(CN1CC(=O)Oc2ccccc21)OCC(=O)c1cccc(Br)c1 20.7%, O=c1cc(-c2ccccc2)c2c([nH]1)CCCC2 -2.63%, O=c1cc(O)c(-c2ccccc2Cl)c(Cl)[nH]1 -2.11%, CC(c1ccccc1)n1c(SCC(=O)Nc2ccccc2)n[nH]c1=O (stereo unspecified) -10.8%, CCN(CC)c1ccc(C2Nc3cccc4cccc(c34)N2)c(O)c1 6.26%, Oc1ccccc1C1Nc2cccc3cccc(c23)N1 20%, Cc1ccc(-c2cc3cccc[n+]3cc2-c2ccc(C)cc2)cc1 10.5%, Cc1csc2cc(-c3cccc([N+](=O)[O-])c3)c(-c3cccc([N+](=O)[O-])c3)c[n+]12 1.42%, Cn1nccc1C(=O)Nc1ccc2c(c1)OCO2 -8.05%, O=C(CSc1nnc2scc(-c3ccc(Cl)cc3)n12)NCc1ccc2c(c1)OCO2 31.6%, Cc1c(NC(=O)CN2CCN(c3ccc(F)cc3)CC2)c(=O)n(-c2ccccc2)n1C -4.9%, Cc1c(NC(=O)CN2CCN(c3ccccc3)CC2)c(=O)n(-c2ccccc2)n1C 2.33%, C=CCn1c(=O)c2ccccc2n2c(SCc3nc4ccccc4s3)nnc12 0.94%, Cc1oc(-c2ccccc2F)nc1CS(=O)CC(=O)NCc1ccccc1 (stereo unspecified) -9.75%, Nn1cnnc1N/N=C/c1ccc(Cl)cc1Cl -0.88%, Cc1ccc(-c2cc(C(=O)Nc3c(C)n(C)n(-c4ccccc4)c3=O)no2)cc1 -0.77%, Cc1c(NC(=O)c2cc(-c3ccccc3)on2)c(=O)n(-c2ccccc2)n1C -2.53%, COc1ccc(-c2cc(C(=O)Nc3c(C)n(C)n(-c4ccccc4)c3=O)no2)cc1 -3.59%, COc1ccc(-c2cc(C(=O)Nc3c(C)n(C)n(-c4ccccc4)c3=O)no2)cc1OC -4.54%, Cc1ccc(NC(=O)C2CC(O)CN2C(=O)OCc2ccccc2)cc1C (stereo unspecified) -2.11%, CCc1nn2c(NCCOC)cc(C)nc2c1-c1ccc(F)cc1 -2.39%, CC1CCCCC1NC(=O)Cn1nnc2ccccc2c1=O (stereo unspecified) -5.45%, CCCN(C(=O)COc1ccc(C(C)=O)cc1OC)C1CCS(=O)(=O)C1 (stereo unspecified) -0.07%, CC(C)OCCCNCc1cccs1 -0.18%, C=CCSC1=N/C(=C\c2ccsc2)C(=O)S1 2.35%, C=CCSC1=N/C(=C\c2ccc(C(=O)O)cc2)C(=O)S1 -15.6%, CCCSC1=N/C(=C\c2ccc3c(c2)OCO3)C(=O)S1 27%, CCCSC1=N/C(=C\c2ccsc2)C(=O)S1 0.21%, CCOc1c(OC(C)=O)ccc(/C=C2\N=C(SCC)SC2=O)c1[N+](=O)[O-] 9.49%, CCSC1=N/C(=C\c2ccc(-c3ccccc3[N+](=O)[O-])o2)C(=O)S1 13.5%, COc1ccccc1NC(=O)NCCN1C(=O)C2C3C=CC(C3)C2C1=O (stereo unspecified) 4.08%, CCOC(=O)c1c(-c2ccc(Cl)cc2)cn2ccccc12 13.8%, COc1ccc(OC)c(NC(=O)c2ccccc2N(Cc2ccccc2)S(C)(=O)=O)c1 7.69%, CC(OC(=O)c1ccc(Cl)nc1)C(=O)NC1(C#N)CCCCC1 (stereo unspecified) 2.48%, COc1cccc(C(=O)NCC(c2ccc3c(c2)OCO3)N2CCN(c3ccc(F)cc3)CC2)c1 (stereo unspecified) -2.23%, CC(=O)N1CCOc2ccc(S(=O)(=O)NCCc3cccc(C)c3)cc21 2.22%, Cc1ccc2cc(CN(Cc3ccc4c(c3)OCO4)Cc3nnnn3Cc3ccco3)c(=O)[nH]c2c1C -12.9% and 10.6%, Cc1ccc2cc(CN(CCN3CCOCC3)Cc3nnnn3Cc3ccco3)c(=O)[nH]c2c1C 11.1%
